Targets with a hit are over-represented here; the source holds about 8,800 in all. About 0.5% of all pairs of compound and target were hits.
Key:
Test in all cases: log2 fold change, soluble protein after heating vs DMSO (PISA); higher = thermal stabilisation; K562 lysate, 10 uM; active = over 0.2 and 3.5 SD of the protein, either way, in both replicates (recomputed)
[1] = compound: CS(=O)(=O)CCNCc1ccc(-c2ccc3ncnc(Nc4ccc(OCc5cccc(F)c5)c(Cl)c4)c3c2)o1 [lapatinib]
Summary of the method: (§1)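 Quantification was by TMTpro 16plex LC-MS/MS with equalised channel sums, applied to the supernatant after 21,000xg for 90 min. Samples were crude K562 extract at 1 mg/mL protein in PBS pH 7.4 with 1 mM MgCl2, treated with 10 μM compound for 30 min, heated for 3 min across 48°C-58°C, pooled and brought to 0.5% NP-40 at 4°C. Values are log-two fold changes in thermal stability relative to solvent controls, from duplicates.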

[2] = compound: CS(=O)(=O)N1CCN(Cc2cc3nc(-c4cccc5[nH]ncc45)nc(N4CCOCC4)c3s2)CC1 [pictilisib]
Summary of the method: as §1

[3] = compound: C[C@@H](Oc1cc(-c2cnn(C3CCNCC3)c2)cnc1N)c1c(Cl)ccc(F)c1Cl [crizotinib]
Summary of the method: as §1

[4] = compound: C[C@H](C1=CC=C(C=C1)C(=O)NC2=C3C=CNC3=NC=C2)N
Summary of the method: as §1

[5] = compound: C[C@H](Nc1ncnc2nc[nH]c12)c1cc2cccc(Cl)c2c(=O)n1-c1ccccc1 [duvelisib]
Summary of the method: as §1

[6] = compound: Cc1cc(Nc2cc(CN3CCOCC3)c3nc(C)c(Cc4ccc(Cl)cc4F)n3n2)n[nH]1 [gandotinib]
Summary of the method: as §1

[7] = compound: Cc1cc(Nc2cc(N3CCN(C)CC3)nc(Sc3ccc(NC(=O)C4CC4)cc3)n2)n[nH]1 [tozasertib]
Summary of the method: as §1

[8] = compound: Cc1ccc(-n2nc(C(C)(C)C)cc2NC(=O)Nc2ccc(OCCN3CCOCC3)c3ccccc23)cc1 [doramapimod]
Summary of the method: as §1

[9] = compound: Cc1ccc(NC(=O)c2ccc(CN3CC[C@H](N(C)C)C3)c(C(F)(F)F)c2)cc1Nc1nccc(-c2cncnc2)n1 [bafetinib]
Summary of the method: as §1

[10] = compound: Cc1cccc(CC(=O)N2CCc3c2ccc(-c2cn(C)c4ncnc(N)c24)c3F)n1
Summary of the method: as §1

[11] = compound: Cc1cn(-c2cc(NC(=O)c3ccc(C)c(Nc4nccc(-c5cccnc5)n4)c3)cc(C(F)(F)F)c2)cn1 [nilotinib]
Summary of the method: as §1

[12] = compound: Cc1nc(Nc2n[nH]c3c2CN(C(=O)N[C@H](CN(C)C)c2ccccc2)C3(C)C)c2sccc2n1
Summary of the method: as §1

[13] = compound: Cc1nc(Nc2ncc(C(=O)Nc3c(C)cccc3Cl)s2)cc(N2CCN(CCO)CC2)n1 [dasatinib]
Summary of the method: as §1

[14] = compound: Cc1ncc(-c2ccnc(Nc3ccc(S(C)(=O)=O)cc3)n2)n1C(C)C
Summary of the method: as §1

[15] = compound: Cn1cc(-c2ccc3c(c2)CCN3C(=O)Cc2cccc(C(F)(F)F)c2)c2c(N)ncnc21
Summary of the method: as §1

[16] = compound: Cn1cc(CNCC2CCN(c3ncc(C(=O)NO)cn3)CC2)c2ccccc21 [quisinostat]
Summary of the method: as §1

[17] = compound: Cn1cncc1[C@@](N)(c1ccc(Cl)cc1)c1ccc2c(c1)c(-c1cccc(Cl)c1)cc(=O)n2C [tipifarnib]
Summary of the method: as §1

[18] = compound: NC(=O)Nc1cc(-c2cccc(F)c2)sc1C(=O)N[C@H]1CCCNC1
Summary of the method: as §1

[19] = compound: NC(=O)c1cnc(N[C@@H]2CCCC[C@@H]2N)nc1Nc1cccc(-n2nccn2)c1
Summary of the method: as §1

[20] = compound: NC1(c2ccc(-c3nc4ccn5c(=O)[nH]nc5c4cc3-c3ccccc3)cc2)CCC1
Summary of the method: as §1

Measured: log2 fold change

STK26 (UniProt Q9P289)
UniProt Q9P289, sequence (Q9P289 whole entry, looked up): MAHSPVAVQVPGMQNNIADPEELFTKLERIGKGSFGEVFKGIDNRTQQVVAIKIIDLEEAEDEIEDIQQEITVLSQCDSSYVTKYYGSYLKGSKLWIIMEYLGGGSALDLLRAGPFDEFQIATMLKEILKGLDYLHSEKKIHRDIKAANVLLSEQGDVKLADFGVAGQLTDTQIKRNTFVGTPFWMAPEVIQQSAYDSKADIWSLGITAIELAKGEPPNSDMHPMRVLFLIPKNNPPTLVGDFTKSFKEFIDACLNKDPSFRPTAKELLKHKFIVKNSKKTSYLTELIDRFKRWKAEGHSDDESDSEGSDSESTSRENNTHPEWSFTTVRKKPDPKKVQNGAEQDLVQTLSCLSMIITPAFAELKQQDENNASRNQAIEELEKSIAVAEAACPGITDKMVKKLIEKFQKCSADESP
inactive: [1] -0.011 | [2] 0.024 | [3] 0.007 | [4] -0.003 | [5] 0.005 | [6] 0.061 | [7] 0.005 | [8] -0.036 | [9] -0.015 | [10] -0.004 | [11] -0.033 | [13] 0.102 | [14] 0.044 | [15] 0.029 | [16] -0.035 | [17] -0.013 | [18] 0.104 | [19] 0.002 | [20] -0.008
active: [12] 0.25

SMC1B isoform 3 (UniProt Q8NDV3)
inactive: [1] 0 | [2] -0.037 | [3] -0.019 | [5] 0.015 | [7] 0.26 | [8] -0.036 | [9] -0.093 | [11] 0.022 | [12] -0.041 | [13] -0.004 | [14] 0.023 | [15] 0.016 | [16] 0.004 | [17] 0.008 | [18] -0.014 | [19] -0.005 | [20] -0.055

STARD3 isoform 3 (UniProt Q14849)
active: [13] 0.272
inactive: [1] -0.094 | [2] -0.087 | [3] -0.024 | [4] -0.072 | [5] -0.005 | [6] 0.027 | [7] -0.075 | [8] 0.021 | [9] -0.209 | [10] 0.084 | [11] -0.06 | [12] -0.008 | [14] 0.063 | [15] 0.02 | [16] 0.027 | [17] -0.047 | [18] -0.039 | [19] 0.015 | [20] 0.026

SOX5 (UniProt P35711)
UniProt P35711, sequence (P35711 whole entry, looked up): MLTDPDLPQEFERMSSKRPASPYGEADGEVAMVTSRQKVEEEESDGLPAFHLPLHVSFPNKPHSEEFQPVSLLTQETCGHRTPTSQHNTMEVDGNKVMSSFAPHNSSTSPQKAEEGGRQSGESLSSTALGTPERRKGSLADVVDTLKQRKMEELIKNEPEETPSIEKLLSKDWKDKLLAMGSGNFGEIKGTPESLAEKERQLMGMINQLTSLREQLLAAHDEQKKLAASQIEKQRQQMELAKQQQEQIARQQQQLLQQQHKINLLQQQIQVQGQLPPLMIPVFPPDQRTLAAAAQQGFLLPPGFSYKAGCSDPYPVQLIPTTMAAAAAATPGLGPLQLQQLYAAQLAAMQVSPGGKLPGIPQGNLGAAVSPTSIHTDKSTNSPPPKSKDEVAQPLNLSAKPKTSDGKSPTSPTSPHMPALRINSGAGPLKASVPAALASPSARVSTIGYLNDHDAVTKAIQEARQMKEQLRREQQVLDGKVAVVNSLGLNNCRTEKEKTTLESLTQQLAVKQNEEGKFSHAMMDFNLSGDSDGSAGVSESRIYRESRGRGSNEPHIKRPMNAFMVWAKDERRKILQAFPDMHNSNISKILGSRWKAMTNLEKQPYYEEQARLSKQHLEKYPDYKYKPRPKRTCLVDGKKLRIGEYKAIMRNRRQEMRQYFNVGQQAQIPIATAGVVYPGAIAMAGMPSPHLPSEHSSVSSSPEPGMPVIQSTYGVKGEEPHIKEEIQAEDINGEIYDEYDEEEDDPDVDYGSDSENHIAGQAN
inactive: [1] 0.137 | [2] -0.019 | [3] 0.006 | [4] 0.007 | [5] -0.073 | [6] 0.06 | [7] -0.017 | [8] 0.026 | [9] -0.235 | [10] 0.007 | [13] -0.035 | [15] -0.095 | [16] 0.027 | [18] -0.03 | [19] -0.186 | [20] -0.004

SRGN (UniProt P10124)
UniProt P10124, sequence (P10124 whole entry, looked up): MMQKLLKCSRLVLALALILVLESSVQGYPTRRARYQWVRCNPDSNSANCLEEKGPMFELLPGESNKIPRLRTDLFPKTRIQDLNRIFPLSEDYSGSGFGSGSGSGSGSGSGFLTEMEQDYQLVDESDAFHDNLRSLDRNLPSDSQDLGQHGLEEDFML
inactive: [1] 0.016 | [2] -0.181 | [3] -0.054 | [4] -0.046 | [5] 0.019 | [6] -0.097 | [7] 0.008 | [8] -0.071 | [9] -0.17 | [10] 0.192 | [13] 0.003 | [15] -0.062 | [16] -0.026 | [18] 0 | [19] 0 | [20] -0.086

SH3BP2 isoform 4 (UniProt P78314)
UniProt P78314, sequence (P78314 whole entry, looked up): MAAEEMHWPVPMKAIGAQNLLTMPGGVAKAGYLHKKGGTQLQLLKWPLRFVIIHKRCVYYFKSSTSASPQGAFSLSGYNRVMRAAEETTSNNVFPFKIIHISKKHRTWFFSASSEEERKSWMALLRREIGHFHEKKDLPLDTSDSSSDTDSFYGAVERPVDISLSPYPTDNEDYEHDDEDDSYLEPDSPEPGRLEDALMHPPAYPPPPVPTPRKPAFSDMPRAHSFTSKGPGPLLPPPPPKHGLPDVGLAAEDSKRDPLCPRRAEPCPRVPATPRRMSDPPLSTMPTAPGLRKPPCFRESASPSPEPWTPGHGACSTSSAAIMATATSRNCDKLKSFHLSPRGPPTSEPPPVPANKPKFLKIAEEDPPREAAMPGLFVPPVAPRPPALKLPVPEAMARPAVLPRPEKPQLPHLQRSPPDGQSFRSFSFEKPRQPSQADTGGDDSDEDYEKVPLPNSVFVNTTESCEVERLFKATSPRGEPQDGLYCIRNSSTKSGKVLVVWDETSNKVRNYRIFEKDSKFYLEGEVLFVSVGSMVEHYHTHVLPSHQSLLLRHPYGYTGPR
active: [2] -0.41
inactive: [1] -0.135 | [3] -0.021 | [4] 0.01 | [5] 0.053 | [6] -0.02 | [8] 0.057 | [9] -0.105 | [10] 0.123 | [13] -0.027 | [15] -0.107 | [16] -0.111 | [18] 0.019 | [19] 0.141 | [20] 0.048

SLC30A9 (UniProt Q6PML9)
inactive: [1] -0.007 | [2] -0.054 | [3] -0.043 | [4] -0.423 | [5] 0.048 | [6] 0.008 | [7] -0.003 | [8] 0.036 | [9] -0.161 | [11] -0.026 | [12] 0.013 | [13] -0.035 | [14] -0.049 | [15] 0.055 | [16] 0.041 | [17] 0.14 | [18] -0.044 | [19] -0.026 | [20] -0.008
active: [10] 0.312

TANGO6 (UniProt Q9C0B7)
UniProt Q9C0B7, sequence (Q9C0B7 whole entry, looked up): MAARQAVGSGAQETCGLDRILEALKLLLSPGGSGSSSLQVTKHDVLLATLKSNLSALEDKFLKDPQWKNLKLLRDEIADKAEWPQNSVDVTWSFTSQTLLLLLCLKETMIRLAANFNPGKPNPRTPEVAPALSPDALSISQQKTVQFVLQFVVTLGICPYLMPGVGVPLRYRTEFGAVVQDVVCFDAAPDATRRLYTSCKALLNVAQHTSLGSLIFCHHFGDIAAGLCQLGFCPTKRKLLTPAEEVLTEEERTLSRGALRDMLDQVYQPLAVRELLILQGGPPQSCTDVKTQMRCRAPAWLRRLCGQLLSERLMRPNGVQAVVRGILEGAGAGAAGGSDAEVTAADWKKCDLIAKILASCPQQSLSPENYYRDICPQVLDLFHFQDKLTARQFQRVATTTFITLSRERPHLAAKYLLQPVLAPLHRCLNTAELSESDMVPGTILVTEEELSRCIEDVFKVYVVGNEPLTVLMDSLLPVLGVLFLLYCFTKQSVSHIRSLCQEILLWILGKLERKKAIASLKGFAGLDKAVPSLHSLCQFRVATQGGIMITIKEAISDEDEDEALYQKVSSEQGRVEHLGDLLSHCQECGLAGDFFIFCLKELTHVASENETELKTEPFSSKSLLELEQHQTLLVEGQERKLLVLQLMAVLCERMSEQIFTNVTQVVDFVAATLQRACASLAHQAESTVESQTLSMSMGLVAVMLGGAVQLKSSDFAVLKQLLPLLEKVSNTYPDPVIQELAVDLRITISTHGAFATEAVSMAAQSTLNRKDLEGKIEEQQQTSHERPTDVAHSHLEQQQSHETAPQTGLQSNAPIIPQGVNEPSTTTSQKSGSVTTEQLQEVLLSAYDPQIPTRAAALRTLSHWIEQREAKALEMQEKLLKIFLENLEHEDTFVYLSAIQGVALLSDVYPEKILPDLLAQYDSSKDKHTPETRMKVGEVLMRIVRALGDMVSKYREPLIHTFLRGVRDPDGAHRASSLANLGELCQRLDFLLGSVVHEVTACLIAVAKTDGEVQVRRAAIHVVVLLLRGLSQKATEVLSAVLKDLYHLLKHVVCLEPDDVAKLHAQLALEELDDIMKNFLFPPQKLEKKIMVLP
inactive: [1] -0.054 | [2] -0.002 | [3] -0.065 | [4] -0.102 | [5] 0.005 | [6] 0.037 | [7] -0.023 | [8] 0.014 | [9] -0.064 | [10] 0.115 | [11] 0.042 | [12] -0.056 | [13] -0.006 | [14] 0.019 | [15] 0.025 | [16] -0.056 | [17] 0.044 | [18] 0.046 | [19] -0.037 | [20] -0.001

SORBS3 (UniProt O60504)
UniProt O60504, sequence (O60504 whole entry, looked up): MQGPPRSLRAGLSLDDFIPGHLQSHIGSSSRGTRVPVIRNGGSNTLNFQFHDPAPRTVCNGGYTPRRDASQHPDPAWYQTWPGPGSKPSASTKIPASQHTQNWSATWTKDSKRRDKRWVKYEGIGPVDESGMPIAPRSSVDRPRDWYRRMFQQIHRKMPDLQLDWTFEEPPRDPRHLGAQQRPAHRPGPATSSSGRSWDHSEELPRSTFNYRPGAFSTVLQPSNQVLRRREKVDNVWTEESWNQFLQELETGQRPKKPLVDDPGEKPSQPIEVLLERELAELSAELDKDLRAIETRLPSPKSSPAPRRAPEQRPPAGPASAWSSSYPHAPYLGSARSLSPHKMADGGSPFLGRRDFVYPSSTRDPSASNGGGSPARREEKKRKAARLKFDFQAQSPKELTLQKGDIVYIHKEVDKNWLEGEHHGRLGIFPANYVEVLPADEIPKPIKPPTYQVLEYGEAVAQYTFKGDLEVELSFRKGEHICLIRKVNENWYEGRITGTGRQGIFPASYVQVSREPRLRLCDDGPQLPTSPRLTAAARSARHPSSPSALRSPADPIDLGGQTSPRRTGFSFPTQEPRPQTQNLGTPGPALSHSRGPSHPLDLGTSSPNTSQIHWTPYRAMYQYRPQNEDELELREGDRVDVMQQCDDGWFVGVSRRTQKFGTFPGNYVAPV
inactive: [1] 0.072 | [2] 0.007 | [3] -0.002 | [4] 0.006 | [5] -0.127 | [6] 0.024 | [7] -0.012 | [8] -0.019 | [9] -0.032 | [10] 0.025 | [13] 0.005 | [15] -0.019 | [16] -0.088 | [18] 0.022 | [19] 0.036 | [20] -0.019

SYNE2 isoform 2 (UniProt Q8WXH0)
active: [4] -0.93
inactive: [1] -0.082 | [2] -0.103 | [3] 0.058 | [5] 0.073 | [6] 0.296 | [7] -0.003 | [8] 0.183 | [9] -0.194 | [10] 0.397 | [11] 0.086 | [12] -0.034 | [13] 0.032 | [14] -0.002 | [15] -0.024 | [16] -0.176 | [17] 0.005 | [18] -0.043 | [19] -0.021 | [20] -0.091

SMIM12 (UniProt Q96EX1)
UniProt Q96EX1, sequence (Q96EX1 whole entry, looked up): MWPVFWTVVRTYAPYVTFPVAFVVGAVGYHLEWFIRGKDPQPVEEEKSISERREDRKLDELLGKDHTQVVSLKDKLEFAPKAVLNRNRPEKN
active: [4] 0.417
inactive: [1] 0.014 | [2] 0.022 | [3] -0.024 | [5] -0.061 | [6] -0.191 | [7] -0.009 | [8] 0.077 | [9] -0.083 | [10] -0.153 | [11] 0.014 | [12] 0.025 | [13] 0.09 | [14] 0.027 | [15] 0.061 | [16] -0.093 | [17] -0.023 | [18] 0.002 | [19] -0.016 | [20] -0.041

SLC30A6 isoform 2 (UniProt Q6NXT4)
UniProt Q6NXT4, sequence (Q6NXT4 whole entry, looked up): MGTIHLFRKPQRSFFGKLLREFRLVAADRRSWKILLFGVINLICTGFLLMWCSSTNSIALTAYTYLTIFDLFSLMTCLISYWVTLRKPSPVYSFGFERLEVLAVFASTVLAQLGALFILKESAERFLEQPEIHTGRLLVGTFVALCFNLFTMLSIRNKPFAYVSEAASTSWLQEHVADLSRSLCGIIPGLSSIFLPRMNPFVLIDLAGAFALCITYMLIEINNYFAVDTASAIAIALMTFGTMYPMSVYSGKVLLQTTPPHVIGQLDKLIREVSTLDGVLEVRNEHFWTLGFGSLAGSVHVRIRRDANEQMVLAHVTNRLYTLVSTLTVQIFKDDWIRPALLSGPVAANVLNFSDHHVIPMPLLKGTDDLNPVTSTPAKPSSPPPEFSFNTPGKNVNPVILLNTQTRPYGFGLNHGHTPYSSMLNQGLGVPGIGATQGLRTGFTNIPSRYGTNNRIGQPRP
inactive: [1] 0.115 | [2] -0.027 | [3] 0.009 | [4] -0.095 | [6] 0.048 | [7] 0.114 | [8] -0.058 | [9] 0.034 | [10] 0.116 | [11] -0.029 | [12] 0.118 | [14] -0.067 | [16] -0.048 | [17] -0.071 | [18] 0.093 | [19] 0.012 | [20] -0.096

SLC41A1 (UniProt Q8IVJ1)
UniProt Q8IVJ1, sequence (Q8IVJ1 whole entry, looked up): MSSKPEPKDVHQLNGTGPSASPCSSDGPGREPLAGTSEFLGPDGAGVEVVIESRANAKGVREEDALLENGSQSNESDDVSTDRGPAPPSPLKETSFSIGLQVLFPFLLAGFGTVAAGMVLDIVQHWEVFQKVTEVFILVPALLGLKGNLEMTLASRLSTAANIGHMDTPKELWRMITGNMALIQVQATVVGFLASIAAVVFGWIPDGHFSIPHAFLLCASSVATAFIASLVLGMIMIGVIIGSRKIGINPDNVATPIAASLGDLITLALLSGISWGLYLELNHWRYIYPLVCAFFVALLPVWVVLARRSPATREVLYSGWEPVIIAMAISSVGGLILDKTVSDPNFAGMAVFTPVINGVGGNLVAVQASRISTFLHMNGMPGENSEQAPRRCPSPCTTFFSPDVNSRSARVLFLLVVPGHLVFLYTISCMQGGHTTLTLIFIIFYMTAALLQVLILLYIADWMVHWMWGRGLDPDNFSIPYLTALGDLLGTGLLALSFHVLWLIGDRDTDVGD
inactive: [1] -0.059 | [3] 0.141 | [4] -0.09 | [6] 0.136 | [7] -0.016 | [8] 0.01 | [10] 0.113 | [11] -0.009 | [12] 0.012 | [14] 0.07 | [16] 0.23 | [17] -0.02 | [18] -0.003 | [19] 0.014 | [20] 0.055

STK26 isoform 3 (UniProt Q9P289)
inactive: [3] 0.095 | [5] 0.008 | [7] -0.001 | [8] -0.416 | [13] 0.181 | [15] -0.028 | [16] 0.093 | [18] 0.203

SHC1 (UniProt P29353)
inactive: [4] 0.029 | [6] -0.033 | [10] 0.009

SNRPD2 (UniProt K7EJB5)
inactive: [1] 0.005 | [3] -0.202 | [5] 0.014 | [7] 0.051 | [8] 0.105 | [11] -0.081 | [12] 0.005 | [13] -0.026 | [14] -0.094 | [15] -0.084 | [16] -0.267 | [17] -0.075 | [18] -0.082 | [19] 0.044 | [20] 0

SLC12A6 isoform 2 (UniProt Q9UHW9)
inactive: [1] -0.019 | [3] -0.051 | [5] -0.023 | [7] 0.068 | [8] 0.054 | [13] -0.072 | [15] 0.206 | [16] -0.011 | [18] -0.055 | [19] -0.043 | [20] 0.039

SLC35A3 isoform 2 (UniProt Q9Y2D2)
active: [4] -1.02
inactive: [1] -0.097 | [3] -0.267 | [6] 0.215 | [7] 0.032 | [8] 0.095 | [10] 0.332 | [11] 0.02 | [12] -0.001 | [14] -0.049 | [16] -0.241 | [17] 0.069 | [18] 0 | [19] 0.019 | [20] 0.056

From the supplement of paper PMC10849652
